The full ranking holds about 33,000 sequences; the median of “E-score (-0.5 to 0.5)” is about -0.0034, and the highest 2% start at about 0.25. Shown is part of a subset that was picked to be rich in the highest values.
Target: T1, Yap3 (UniProt P38749)
T1 sequence: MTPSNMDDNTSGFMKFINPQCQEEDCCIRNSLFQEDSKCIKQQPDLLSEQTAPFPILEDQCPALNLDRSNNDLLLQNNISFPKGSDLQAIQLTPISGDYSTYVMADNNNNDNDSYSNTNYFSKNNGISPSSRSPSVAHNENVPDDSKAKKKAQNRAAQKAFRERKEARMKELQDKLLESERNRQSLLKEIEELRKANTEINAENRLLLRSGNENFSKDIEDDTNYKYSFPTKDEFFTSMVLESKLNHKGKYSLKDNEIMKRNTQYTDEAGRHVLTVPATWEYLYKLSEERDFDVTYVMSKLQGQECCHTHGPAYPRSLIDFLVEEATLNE
Assay: PBM E-score (8-mer binding enrichment) (E-score (-0.5 to 0.5)); higher = stronger / more preferred TF binding
Settings: protein concentration: 100 nM; construct: GST-full length
Experimental: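 Universal 'all 10-mer' protein binding microarrays (Agilent AMADID 015681) probed with GST-tagged S. cerevisiae TFs (full-length or DBD) made by in vitro transcription/translation (PURExpress), about 100-200 nM. Bound TF was detected with fluorescent anti-GST. Each ungapped 8-mer (which stands for itself and its reverse complement) is scored by the PBM enrichment score (E-score), a modified Wilcoxon-Mann-Whitney statistic from -0.5 to +0.5, computed with the Universal PBM Analysis Suite. Scale: above 0.35 generally sequence-specific binding.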

Going from CGCGACAA to GCGTCCCA, the “PBM E-score” value falls from 0.272 to -0.121.

Compared with GGTGGCGA, AAGGAGCG is higher in “PBM E-score” value: -0.0578 for the first, 0.00726 for the second.

Compared with ACGGCAAT, ACGGCAAA is lower in “PBM E-score” value: 0.285 for the first, 0.134 for the second.

Compared with ACGGCAAG, GGAAAAAA is higher in “PBM E-score” value: 0.1 for the first, 0.248 for the second.

Compared with AAAAAAAC, GAAAAAAA is higher in “PBM E-score” value: 0.151 for the first, 0.287 for the second.

First: AAAAAAAA
Second: GAAAAACC
The “PBM E-score” value of the first is higher: 0.244 for the first, 0.136 for the second.

First: GGGAAAAC
Second: GGAAAACC
The “PBM E-score” value of the first is higher: 0.0844 for the first, -0.11 for the second.

Going from GGAAAAAC to GAAAAAAC, the “PBM E-score” value falls from 0.3 to 0.255.

Compared with CCCAGCAC, CACAGCAA is higher in “PBM E-score” value: -0.123 for the first, 0.103 for the second.

Going from AGTCCTAC to CTACCTTC, the “PBM E-score” value rises from -0.125 to 0.0321.

Going from AAGCTAAC to CCTAAGGC, the “PBM E-score” value falls from 0.0596 to -0.38.

First: ATACTTCA
Second: CTACTTCA
The “PBM E-score” value of the first is higher: 0.0363 for the first, -0.0894 for the second.

Going from GTACTTCA to GCCAGGCA, the “PBM E-score” value falls from 0.287 to -0.12.

Going from AACAGGCC to ACGCGTTG, the “PBM E-score” value rises from -0.258 to -0.027.

Compared with TTACCTAA, ATACCTAA is lower in “PBM E-score” value: 0.281 for the first, 0.273 for the second.

Going from ATACCTAC to ATACCTAT, the “PBM E-score” value rises from -0.0217 to 0.124.

First: GTACCTAA
Second: CTACCTAA
The “PBM E-score” value of the first is lower: -0.0819 for the first, 0.126 for the second.

First: CTCAGACA
Second: GCATTCAA
The “PBM E-score” value of the first is lower: 0.087 for the first, 0.0939 for the second.

Compared with CGAACAAA, AGAACAAG is lower in “PBM E-score” value: 0.303 for the first, 0.205 for the second.

Going from CGAACAAG to AGAACAAA, the “PBM E-score” value rises from 0.0425 to 0.291.

Compared with AGAACAAT, GGAACAAA is higher in “PBM E-score” value: 0.221 for the first, 0.311 for the second.

Compared with GCAACAAA, GGAACAAC is lower in “PBM E-score” value: 0.193 for the first, 0.157 for the second.

First: TGAACAAA
Second: CGCTCAAG
The “PBM E-score” value of the first is higher: 0.248 for the first, -0.114 for the second.

Going from AACTGGAC to CGCGAGAG, the “PBM E-score” value falls from 0.0415 to -0.0457.

First: AAGGCTTA
Second: AAGAGAGG
The “PBM E-score” value of the first is higher: 0.0457 for the first, -0.163 for the second.

Compared with GTTGTTCA, ACGTATTA is higher in “PBM E-score” value: -0.0828 for the first, 0.282 for the second.

Compared with CTGTATAA, CTGTAGTA is higher in “PBM E-score” value: 0.13 for the first, 0.281 for the second.

First: ATGTATTA
Second: CTGTATTC
The “PBM E-score” value of the first is higher: 0.178 for the first, 0.128 for the second.

Compared with GCGTATTA, GTGTAGTA is lower in “PBM E-score” value: 0.148 for the first, 0.0243 for the second.

Going from ATGTAGTA to ACGTATTG, the “PBM E-score” value falls from 0.237 to 0.111.

First: GTGTATTA
Second: GTGTATGA
The “PBM E-score” value of the first is higher: 0.338 for the first, 0.0534 for the second.

Compared with CTGTATTA, GCTGCTCC is lower in “PBM E-score” value: 0.258 for the first, -0.307 for the second.

Compared with ATCATATC, CGCTGTCA is lower in “PBM E-score” value: 0.193 for the first, -0.151 for the second.

Compared with CGAGAACC, CGCACACG is lower in “PBM E-score” value: -0.00819 for the first, -0.135 for the second.

Going from CCGTGAGA to AACGCGCC, the “PBM E-score” value rises from -0.162 to -0.0619.

Going from AGCTTTCC to ATTTGACG, the “PBM E-score” value rises from -0.0722 to 0.138.

Going from CTGGGCCC to ATGTGTTA, the “PBM E-score” value rises from -0.273 to 0.2.

Going from GTGTGTTA to CTGTGTTA, the “PBM E-score” value falls from 0.259 to 0.162.

Compared with TGTTGGAA, AAGTCGAA is lower in “PBM E-score” value: 0.122 for the first, -0.0326 for the second.

Compared with ATTACCAA, GTTACCAA is lower in “PBM E-score” value: 0.271 for the first, 0.221 for the second.

Going from AGTACCAA to CGTACCAA, the “PBM E-score” value falls from 0.281 to 0.21.

Going from TGTACCAA to ATTACCAC, the “PBM E-score” value rises from 0.0503 to 0.136.

Compared with AACTCAAA, GACGCGCC is lower in “PBM E-score” value: 0.187 for the first, -0.119 for the second.

First: AATATGGC
Second: CTGACGTA
The “PBM E-score” value of the first is lower: 0.0119 for the first, 0.0592 for the second.

First: ATGACAAA
Second: ATGACAAG
The “PBM E-score” value of the first is higher: 0.307 for the first, -0.0324 for the second.

Going from ATCACGTC to ATGACAAC, the “PBM E-score” value rises from 0.16 to 0.189.

Going from ATGACGTG to ATCACGTA, the “PBM E-score” value rises from 0.127 to 0.311.

Compared with ATGACGTA, ATCACGTG is lower in “PBM E-score” value: 0.277 for the first, 0.0436 for the second.

Compared with TGACTGCA, CGCAGGTA is higher in “PBM E-score” value: -0.167 for the first, -0.116 for the second.

Compared with ACTTAAGT, CCGAGCGC is lower in “PBM E-score” value: 0.193 for the first, 0.00891 for the second.

First: ACCTAGGG
Second: AGCAACGA
The “PBM E-score” value of the first is lower: -0.0254 for the first, 0.117 for the second.

First: CCGCTCGC
Second: ACAAGTTA
The “PBM E-score” value of the first is lower: -0.178 for the first, 0.16 for the second.

First: AACAATAC
Second: ACCAATAC
The “PBM E-score” value of the first is higher: 0.0469 for the first, 0.0412 for the second.

Going from AACAATAA to AACAATAT, the “PBM E-score” value rises from 0.179 to 0.329.

First: ACCAATAG
Second: ACCAATAT
The “PBM E-score” value of the first is lower: -0.0827 for the first, 0.254 for the second.

First: CGTGAACC
Second: TCTCAGCA
The “PBM E-score” value of the first is lower: -0.157 for the first, 0.0139 for the second.

First: CAATTGGC
Second: AATCCCCA
The “PBM E-score” value of the first is higher: 0.179 for the first, -0.0814 for the second.

Compared with CGGTTACC, ACCATGCG is higher in “PBM E-score” value: -0.159 for the first, 0.0314 for the second.

First: AAATTGGT
Second: CCAGGGAA
The “PBM E-score” value of the first is higher: 0.244 for the first, -0.188 for the second.

First: ACGAACCC
Second: ACGAACCA
The “PBM E-score” value of the first is lower: -0.133 for the first, 0.266 for the second.

Going from CCGAACCA to AGAAGGCA, the “PBM E-score” value rises from -0.116 to -0.115.

Compared with AATGCGCG, CATGCGCA is lower in “PBM E-score” value: 0.178 for the first, 0.0286 for the second.

First: AATGCAAG
Second: AATGCGCA
The “PBM E-score” value of the first is lower: 0.0231 for the first, 0.295 for the second.

Compared with AATGCAAC, AATGCATA is lower in “PBM E-score” value: 0.104 for the first, 0.0923 for the second.

Going from AATGCAAA to AATGCATG, the “PBM E-score” value falls from 0.262 to 0.188.

Compared with AATGCATT, GCTCTCCA is lower in “PBM E-score” value: 0.258 for the first, -0.215 for the second.

Going from TCTATTCA to TCAAACCA, the “PBM E-score” value falls from 0.222 to 0.165.

Going from ACACTCGT to TAATCCAA, the “PBM E-score” value rises from 0.00445 to 0.24.

Going from AGAGCCCA to CGGAAGAC, the “PBM E-score” value rises from -0.112 to -0.00677.

Going from ATAATATA to CGAATATA, the “PBM E-score” value falls from 0.307 to 0.148.

Compared with ATAATATC, GTAATATA is higher in “PBM E-score” value: 0.194 for the first, 0.354 for the second.

Compared with CTAATCTA, AGAATATA is higher in “PBM E-score” value: 0.00845 for the first, 0.14 for the second.

Going from CTAATATA to ATAATATG, the “PBM E-score” value rises from 0.235 to 0.307.

First: ATAATAGG
Second: GTAATCTA
The “PBM E-score” value of the first is lower: 0.157 for the first, 0.319 for the second.

First: GTAATAGA
Second: ATAATCTA
The “PBM E-score” value of the first is lower: 0.223 for the first, 0.229 for the second.

Going from CAATCGGC to CAAACTGC, the “PBM E-score” value rises from -0.0271 to 0.0735.

Going from ACTTGCTA to CACTCGAC, the “PBM E-score” value falls from -0.0697 to -0.0984.

Compared with AATTAGAA, CGATGGCC is lower in “PBM E-score” value: 0.0871 for the first, -0.0485 for the second.

Going from TGCTAGAA to CCAGATAG, the “PBM E-score” value falls from -0.0446 to -0.0894.

Going from ACAATATA to CCAATATA, the “PBM E-score” value falls from 0.302 to 0.0353.

First: GCAATATA
Second: AATGCGAC
The “PBM E-score” value of the first is higher: 0.216 for the first, 0.106 for the second.

First: AAGCGCTC
Second: AAGCGCTA
The “PBM E-score” value of the first is lower: -0.0695 for the first, 0.0946 for the second.

Going from AAGCGCTT to ACGCTTAT, the “PBM E-score” value falls from 0.321 to -0.04.

Going from AGTAACTG to AATATGTC, the “PBM E-score” value rises from 0.0876 to 0.111.

Compared with AATATATC, AATATGTG is higher in “PBM E-score” value: 0.157 for the first, 0.273 for the second.

Going from AATATATA to AATATGTA, the “PBM E-score” value falls from 0.229 to 0.222.

First: ACTATATG
Second: AATATATG
The “PBM E-score” value of the first is lower: 0.193 for the first, 0.304 for the second.

Compared with AATATATT, CATATATG is lower in “PBM E-score” value: 0.331 for the first, 0.126 for the second.

From the supplement of paper PMC3334620
